In PubChem BioAssay (NCI):
Where “and” joins values, the source holds several entries; their conditions need not be identical. Identical values can stand only once. This is part of a sample that, as a whole, favours compounds with a hit. Of some 83,000 tested, about 20% had one in any assay.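 Activity criterion: percent growth below 10, measured after cells in 96-well plates were exposed to a single compound concentration for 48 hours.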 Unmarked numbers belong to inactive results. Calls of active or inactive are those of the source.

test system: MDA-MB-468 breast; test: NCI-60 one-dose screen, 48 h (100 = growth as untreated, 0 = no growth, -100 = all killed); details: 10 µM unless noted

Row | SMILES | growth
1 | CCN(CC)c1ccc(C(=O)c2ccc(N(CC)CC)cc2)cc1 | -36% (active)
2 | CC1OC(Oc2c(-c3ccc(O)c(O)c3)oc3cc(O)cc(O)c3c2=O)C(O)C(O)C1O (centres undefined) | 102%
3 | COC(=O)/C=C1/SC(=Nc2cccc(Cl)c2)N(CCc2c[nH]c3ccc(O)cc23)C1=O | 24.7%
4 | Brc1ccc(-c2nc3ccccc3s2)cc1 | 93%
5 | O=C1Nc2ccc(Cl)cc2/C1=N/c1nc(-c2ccc(F)cc2)cs1 | 27.6%
6 | C=C(C)[C@@H]1CC[C@]2(C(=O)NCCNCCNC(=O)OC(C)(C)C)CC[C@]3(C)[C@H](CC[C@@H]4[C@@]5(C)CCC(=O)C(C)(C)[C@@H]5CC[C@]43C)[C@@H]12 | 53.5% [100 µM]
7 | CS(=O)(=O)Nc1cccc(-c2ccc3ncnc(Nc4cncc(Cl)c4)c3c2)c1 | -39.5% (active)
8 | CCN(CC)CCNC(=O)c1ccc(NC(C)=O)cc1 | 111%
9 | Cc1ccc(C2=Nn3c(nnc3-c3ccccc3)SC2)cc1 | 25.1%
10 | Oc1[nH]c2ccc(Cl)cc2c1/C=c1/ccc2c(c1)N=C(c1cc(F)cc(F)c1)N=2 | 53%
11 | COc1cc2ccc(C(C)=O)cc2cc1OC | 106%
12 | Cc1ccc(-c2cc(-c3nnc(SCC(=O)c4ccccc4)o3)c3ccccc3n2)cc1 | 115%
13 | CC(C)CC(NC(=O)OCC1c2ccccc2-c2ccccc21)C(=O)O (centres undefined) | 103%
14 | CCCCCCCCCCCCCCCCOP(=O)([O-])OCC[N+](C)(C)C | -24% (active)
15 | N#CC(C#N)N=Nc1ccc(Br)cc1 | 0.0168% (active)
16 | Oc1c(Cl)cc(Cl)c(Cl)c1Cc1c(O)c(Cl)cc(Cl)c1Cl | 4.35% (active)
17 | C#CCOC(=O)[C@@H]1CCCN1CC#C | 75.4%
18 | N#Cc1cccc(-c2cc(-c3ccc4c(c3)OCCO4)[nH]n2)c1 | 18.6%
19 | CN(C)CCCOc1ccccc1NC1=C(Cl)C(=O)C(Nc2ccccc2OCCCN(C)C)=C(Cl)C1=O | -60.6% (active)
20 | CCn1cc(C(=O)O)c(=O)c2cc(F)c(N3CCNCC3)cc21 | 93.2%

Row | SMILES | growth
21 | O=C(c1ccc(-c2ccccc2)cc1)c1ccc([N+](=O)[O-])cc1 | 108%
22 | O=C1c2c(c3c4cccnc4[nH]c3c3ccc4ccccc4c23)C(=O)N1CCN1CCCCC1 | 29.4%
23 | Cc1nc2sc(C(=O)Nc3ccccc3)c(N)c2cc1C(O)c1ccccc1 (centres undefined) | 3.45% (active)
24 | CN(C)c1ccc(N=Cc2ccc(N3CCOCC3)cc2)cc1 | 57.5%
25 | C#CC[C@@H]1C[C@]2(C)[C@H]3CC=C4[C@H]5[C@@H](C)[C@H](C)CC[C@]5(C(=O)NCCCN5CCN(CCCN)CC5)CC[C@@]4(C)[C@]3(C)CC[C@H]2C(C)(C)[C@H]1OC(C)=O | -72.9% (active)
26 | CN1CCN(c2ccc3cc(-c4nc5ccccc5[nH]4)c(=O)oc3c2)CC1 | 68.3%
27 | COc1ccc2c(c1)nc(N)c1c3ccccc3cn21 | 58.5%
28 | Cc1cc2ncc(-c3cc4ccccc4c(N4CCN(C)CC4)n3)nc2cc1C | -76.6% (active)
29 | CS(=O)(=O)c1ccc(-c2[nH]c3ccc(F)cc3c2/C=N/O)cc1 | 93.7%
30 | NC1CCC(C(=O)O)CC1 (centres undefined) | 99.8% and 107%
31 | COc1cc(OC)c2sc(-c3ccc(-n4cncc4-c4ccc(OC)c(N)c4)cc3)nc2c1 | 80.6%
32 | C#CCOc1ccc2ncnc(Nc3cccc(CNC(=O)C=C)c3)c2c1 | 89.2% [8.25 µM]
33 | COc1ccc(CN2CCc3c(Sc4ccccc4)nc(N)nc3C2=O)c(OC)c1 | 48.2%
34 | Cc1ccc(S(=O)(=O)n2cc(C(=O)C(=O)Nc3ccncc3)c3ccccc32)cc1 | 1.96% (active)
35 | O=C(NNC(=S)Nc1ccccc1)c1cc2ccc1CCc1ccc(cc1)CC2 | 67%
36 | O=C(O)c1cccc(Br)c1 | 104% and 101%
37 | O=C(NCCN1CCOCC1)Nc1ccc(-c2cc3c(Nc4ccc(Oc5cccc(C(F)(F)F)c5)c(Cl)c4)ncnc3s2)cc1 | -28.3% (active)
38 | COc1cccc(C(=O)OCCn2nc3c4c(cccc42)C(=O)c2ccccc2-3)c1O | 24.9%
39 | N=S(c1ccccc1[N+](=O)[O-])c1ccccc1[N+](=O)[O-] | 15.1%
